Assay outcomes: PubChem BioAssay, National Center for Advancing Translational Sciences (NCATS)
The list is not random: actives were taken first. Their share in the collection is about 7.9%.
FMDV inh = blocks foot and mouth disease virus. FMDV antiviral cell-based qHTS. Potency, µM (series often up to 57.9 µM), hits mostly inhibitors. hit rate 1.2% among 410,000. AID 1159524; calls by dose curve; tested in HEK293T cells; also: read-out not given here; nearly all actives have a fitted effect of over 45% in size
Lassa entry inh = blocks Lassa virus binding to or entry into cells; Lassa virus pseudotype entry inhibition, cell reporter; Potency, µM (highest dose often 37.9 µM), most hits filed as inhibitors; hit rate 1.2% among 300,000; calls by dose curve; tested in HEK293 cells; also: nearly all actives have a fitted effect of over 50% in size
Marburg entry inh = blocks Marburg virus binding to or entry into cells. Marburg virus pseudotyped entry inhibition, cell reporter. Potency, µM (highest dose often 37.8 µM), hits mostly inhibitors. hit rate 1.8% among 300,000; calls by dose curve; tested in HEK293 cells
HCMV inh = human cytomegalovirus inhibition; HFF cells, HCMV-luciferase reporter, 72 h; active compounds read low; activity change, negative = inhibition, % at 57.5 µM; hit rate 4.5% among 410,000; AID 1259415; in the data active = activity change below about -60%; inconclusive = no clear call, values can overlap the other calls; inactive = above about -39%
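Two-dose cell screen: HFF monolayers treated with compounds and infected with luciferase-expressing HCMV at 1 PFU/cell, 72 h at 37C, then lysed for luciferase measurement.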
HCV inhibitor = HCV inhibition | Huh7.5.1 HCVcc-Cre infection, luciferase reporter, 44 h | hit rate 3.4% among 340,000 | Potency, µM (titrated, usually from 41.8 µM), usual class: inhibitors | AID 651820; active = well fitted inhibition curve with a large enough effect; inconclusive = small, poorly fitted or top-dose-only effect, or another doubt; inactive = no such curve, though single readings can be large or run the other way
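Seed cells (1,000/well) for 4 h; treat with compound and infect with HCVcc-Cre, moi about 0.5. Incubate 44 h, then detect luciferase activity.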
Large screens that a line does not name were inactive.

Cc1cc(C(=O)COC(=O)c2ccncc2)c(C)n1Cc1ccco1	Lassa entry inh inconclusive
CCN(CC)C(=O)CSc1nc2ccc(NC(=O)CSc3nnc(COc4ccccc4C)n3C)cc2s1	FMDV inh 22.4µM, Lassa entry inh inconclusive, HCV inhibitor 10µM
CCOC(=O)N1CCN(c2nc(-c3ccc(OC)cc3)no2)CC1	HCMV inh inconclusive, HCV inhibitor 12.6µM
Cc1ccc(NC(=O)c2cn(CCC#N)nc2-c2ccc3c(c2)OCCO3)c([N+](=O)[O-])c1	HCMV inh inconclusive
C/C(=N/OCC(=O)NCCCCCCNC(=O)CO/N=C(/C)c1cccs1)c1cccs1	Lassa entry inh inconclusive, Marburg entry inh inconclusive, HCMV inh inconclusive, HCV inhibitor 22µM
CC(C)c1ccc(C(=O)Nc2ccc(CN3CCOCC3)cc2)cc1	Marburg entry inh inconclusive, HCMV inh -83, HCV inhibitor inconclusive
Cc1cc(OCC(=O)Nc2ccccc2N2CCOCC2)c(C(C)C)cc1Cl	FMDV inh inconclusive, HCMV inh -66, HCV inhibitor inconclusive (no result: Lassa entry inh, Marburg entry inh)
CCC(C(=O)NC(C)(C)C)n1c(-c2cccc(NC(C)=O)c2)nc2ccccc21 (stereo unspecified)	none (no result: Lassa entry inh, Marburg entry inh, HCV inhibitor)
Cc1nc2c(cnn2CCO)c(=O)[nH]1	none
CCN(CC)C(=O)c1sc2nc(-c3cccs3)cc(-c3cccs3)c2c1N	HCMV inh -64 (no result: Lassa entry inh)
O=C(Nc1cccnc1)c1ccco1	HCMV inh -82 (no result: FMDV inh)
CCOC(=O)N1CCN(C(=O)c2ccc(OC)cc2)CC1	none
C[C@H](NC(=O)c1ccco1)C(=O)NCc1cccs1	HCMV inh inconclusive (no result: Lassa entry inh, Marburg entry inh)
Cc1ccc(-c2nn(-c3ccccc3)cc2/C=N/NC(=O)CSc2nnc(C)n2-c2ccccc2)cc1	Lassa entry inh inconclusive, HCV inhibitor 14.1µM
CC(C)(C)c1ccc(C(=O)N2CCC2(C)C(=O)Nc2cccc3ccccc23)cc1 (stereo unspecified)	FMDV inh inconclusive (no result: Lassa entry inh, Marburg entry inh, HCV inhibitor)
CCc1nc2c(OCC(=O)N3CCOCC3)cccn2c1N(C)C(=O)COc1ccccc1	none (no result: Lassa entry inh, Marburg entry inh, HCV inhibitor)
Nc1cccc(Nc2nc(OC(C(F)(F)F)C(F)(F)F)nc(OC(C(F)(F)F)C(F)(F)F)n2)c1	Lassa entry inh inconclusive, Marburg entry inh inconclusive, HCMV inh -107, HCV inhibitor inconclusive
COc1ccccc1OCc1nnc(SCC(=O)Nc2ccc(C)cc2)n1C	none
CCN(CC)c1nc(-c2ccccc2)ncc1S(=O)(=O)c1ccc(C)cc1	HCV inhibitor 7.1µM (no result: Lassa entry inh, Marburg entry inh)
COc1ccc(C(=O)Nc2cccc3c2CCCC3)c(OC)c1	HCV inhibitor 31.6µM
Cc1ccc2nc3c(cc(C(=O)NCc4ccco4)c(=N)n3Cc3ccco3)c(=O)n2c1	Marburg entry inh inconclusive, HCMV inh -61, HCV inhibitor 4.5µM
Cc1ccccc1OCCC(=O)N(Cc1ccccc1)c1c(N)n(Cc2ccccc2)c(=O)[nH]c1=O	Lassa entry inh 11.2µM, HCV inhibitor inconclusive (no result: HCMV inh)
Cc1n[nH]c(C)c1CCc1nc2c3ccccc3nc(SCC(=O)Nc3ccc(F)cc3)n2n1	FMDV inh inconclusive, Lassa entry inh inconclusive, HCMV inh -68 (no result: Marburg entry inh, HCV inhibitor)
Cc1ccc(S(=O)(=O)N2CCN(c3ncnc4sccc34)CC2)cc1	FMDV inh inconclusive, HCMV inh -85, HCV inhibitor 6.3µM (no result: Lassa entry inh, Marburg entry inh)
CC1CCC(NC(=O)c2ccc(COc3ccccc3)o2)CC1 (stereo unspecified)	HCV inhibitor inconclusive
COc1ccc(C(=O)Nc2cc3c4c(c2)CC(=O)N4CCC3)cc1	HCV inhibitor 2.24µM
COc1ccc(CCC(=O)Nc2cc3c4c(c2)CC(=O)N4CCC3)cc1	HCV inhibitor inconclusive
CO/N=C(\C(=O)N[C@@H]1C(=O)N2C(C(=O)O)=C(CSc3nc(=O)c(O)nn3C)CSC12)c1csc(N)n1 (stereo partly specified)	none (no result: FMDV inh, HCMV inh, HCV inhibitor)
Cc1cc2nc(/C=C/c3nc4cc(C)c(C)cc4[nH]3)[nH]c2cc1C	none (no result: Lassa entry inh, Marburg entry inh)
CC(=O)c1cc2c(cc1NC(=O)Cc1ccsc1)OCO2	HCV inhibitor 5.62µM (no result: Lassa entry inh, Marburg entry inh)
COc1ccc(CN(C)C(=O)c2cc(-c3ccccc3)nc3ccc(C)cc23)c(OC)c1OC	Lassa entry inh inconclusive, Marburg entry inh inconclusive, HCV inhibitor 10µM (no result: HCMV inh)
O=S(=O)(c1ccc(F)c(F)c1F)N1CCN(c2ncnc3sccc23)CC1	FMDV inh inconclusive, Lassa entry inh inconclusive, Marburg entry inh inconclusive, HCMV inh -79, HCV inhibitor inconclusive
C[C@H]1CN([C@@H](C)CO)C(=O)CCCn2cc(nn2)CO[C@@H]1CN(C)C(=O)NC1CCCCC1	none (no result: Lassa entry inh, Marburg entry inh, HCV inhibitor)
O=C(CCC1N=C2c3ccccc3N=C(SCc3ccccc3F)N2C1=O)NCc1ccc(F)cc1 (stereo unspecified)	Lassa entry inh inconclusive (no result: Marburg entry inh, HCV inhibitor)
CC1CCN(S(=O)(=O)c2ccc(NC(=O)C3CSC4(C)CCC(=O)N34)cc2)CC1 (stereo unspecified)	HCV inhibitor inconclusive
CCOC(=O)C(NC(=O)c1ccccc1)C(C)(C)SCc1ccccc1 (stereo unspecified)	none
COc1ccc(-c2cc(C(=O)OCC(=O)Nc3cc(C)on3)c3ccccc3n2)cc1OC	FMDV inh inconclusive
O=C(NN=Cc1ccc(N2CCOCC2)s1)c1ccc([N+](=O)[O-])cc1	FMDV inh inconclusive, HCV inhibitor 22.4µM (no result: Lassa entry inh, Marburg entry inh)
COc1ccc(-c2ccc3ccccc3n2)cc1	Lassa entry inh inconclusive, Marburg entry inh inconclusive, HCV inhibitor inconclusive
Cc1ccccc1NS(=O)(=O)c1cc(C(=O)NCc2ccco2)ccc1C	Lassa entry inh 1.6µM, HCV inhibitor inconclusive
CC(=O)N=c1c(C#N)cc2c(=O)n3cccc(C)c3nc2n1Cc1ccco1	HCMV inh inconclusive, HCV inhibitor 11µM (no result: Lassa entry inh, Marburg entry inh)
CNC(=S)N1N=C(c2ccc(OC)cc2)CC1c1ccc(N(C)C)cc1 (stereo unspecified)	Lassa entry inh inconclusive, Marburg entry inh inconclusive, HCV inhibitor 11.2µM
COc1ccc(OC)c(C(=O)c2ccc(C(=O)Nc3ccc4ccccc4c3)cc2)c1	Lassa entry inh 10µM, Marburg entry inh inconclusive, HCMV inh inconclusive, HCV inhibitor inconclusive
CNC(=S)N1N=C(c2ccc(Br)cc2)CC1c1ccc(N(C)C)cc1 (stereo unspecified)	Marburg entry inh inconclusive, HCMV inh inconclusive
COc1ccc(-n2c(-c3ccco3)nc3c(cnn3-c3ccccc3C)c2=O)cc1	FMDV inh inconclusive, Lassa entry inh inconclusive, Marburg entry inh inconclusive, HCMV inh inconclusive
COc1ccc(C(=O)Nc2cc3c4c(c2)CC(=O)N4CCC3)c(OC)c1	Lassa entry inh inconclusive, HCV inhibitor 3.98µM (no result: HCMV inh)
COc1ccc(C(=O)C2CCCN(Cc3cnc(C)s3)C2)cc1OC (stereo unspecified)	HCMV inh inconclusive
COc1cc(C(=O)Nc2ccc3ccccc3c2)cc(OC)c1OC	Marburg entry inh 1.41µM, HCV inhibitor inconclusive
O=C(Nc1ccc2ccccc2c1)c1ccc(Cl)cc1Cl	HCV inhibitor inconclusive (no result: Lassa entry inh, Marburg entry inh)
Cc1ccc2cc(NC(=O)c3ccccc3C)ccc2n1	HCMV inh -100
CCNc1c2c(oc(=O)c1N)CCCC2	none (no result: FMDV inh, Lassa entry inh, HCMV inh, HCV inhibitor)
NC(=O)c1nsc(C(=O)N(c2cccc(F)c2)C(C(=O)NCC2CCCO2)c2c[nH]c3ccccc23)c1N (stereo unspecified)	Lassa entry inh inconclusive, Marburg entry inh inconclusive
